PubChem BioAssay (EPA / NIEHS)
The source made the active and inactive calls. How the source made its calls: active means hit-call score of the fitted dose curve at least 0.9, where 1 is the maximum; inconclusive means response in the unintended direction; inactive means score below 0.9.

Target: rat CYP3A2, Cyp3a2 (gene 266682) (UniProt P05183)
Experiment: NVS_ADME_rCYP3A2: NovaScreen (NVS) CYP450-related Enzyme Activity (ADME) Assay for rat CYP3A2 (AID 2283128)
Description: NVS_ADME_rCYP3A2 is a biochemical, single-readout assay that uses extracted gene-proteins in a cell-free assay. Measurements were taken 0.5 hour after chemical dosing in a 96-well plate.NVS_ADME_rCYP3A2 is one of one assay component(s) measured or calculated from the NVS_ADME_rCYP3A2 assay. It is designed to make measurements of enzyme activity, a form of enzyme reporter, as detected with fluorescence intensity signals by Fluorescence technology.Data from the assay component NVS_ADME_rCYP3A2 was analyzed into 1 assay endpoint. This assay endpoint, NVS_ADME_rCYP3A2, was analyzed in the positive analysis fitting direction relative to Acetonitrile as the negative control and baseline of activity. Using a type of enzyme reporter, loss-of-signal activity can be used to understand changes in the enzymatic activity as they relate to the gene Cyp3a2. Furthermore, this assay endpoint can be referred to as a primary readout, because this assay has produced multiple assay endpoints where this one serves a enzymatic activity function. To generalize the intended target to other relatable targets, this assay endpoint is annotated to the cyp intended target family, where the subfamily is xenobiotic metabolism.
Binding assays used specific radioligands (tritiated, iodinated) with non-radioactive competitive displacement ligands in agonist or antagonist protocols (as indicated) and various reference compounds and inhibitors to titrate specific binding to receptors and transporters. Most enzyme assays (CYPs, kinases, phosphatases, proteases, HDACs) used recombinant protein and specific substrates (fluorescence mostly, some colorimetric and radioactive) and inhibitors, followed by a biochemical separation of substrate and product. All assays for the biochemical HTS were initially run in duplicate at a single concentration (10 uM for CYP450 assays and 25 uM for all others). Assay-chemical combinations meeting a pre-defined threshold (e.g., 30% inhibition and other criteria defined below) were then run in singleton concentration-response format with maximum concentration of 20 uM for CYPs and 50 uM for all others. Each assay was run with positive and negative controls, and concurrent controls on every plate. The follow-up (secondary) screen tested active chemical-pairs in concentration series, as well as a few additional assays not tested in the primary screen, some selected negative inactives, and several cases re-run in the concentration series for confirmatory purposes.

Chain of rat CYP3A2, Cyp3a2 (gene 266682) (P05183 whole entry, looked up): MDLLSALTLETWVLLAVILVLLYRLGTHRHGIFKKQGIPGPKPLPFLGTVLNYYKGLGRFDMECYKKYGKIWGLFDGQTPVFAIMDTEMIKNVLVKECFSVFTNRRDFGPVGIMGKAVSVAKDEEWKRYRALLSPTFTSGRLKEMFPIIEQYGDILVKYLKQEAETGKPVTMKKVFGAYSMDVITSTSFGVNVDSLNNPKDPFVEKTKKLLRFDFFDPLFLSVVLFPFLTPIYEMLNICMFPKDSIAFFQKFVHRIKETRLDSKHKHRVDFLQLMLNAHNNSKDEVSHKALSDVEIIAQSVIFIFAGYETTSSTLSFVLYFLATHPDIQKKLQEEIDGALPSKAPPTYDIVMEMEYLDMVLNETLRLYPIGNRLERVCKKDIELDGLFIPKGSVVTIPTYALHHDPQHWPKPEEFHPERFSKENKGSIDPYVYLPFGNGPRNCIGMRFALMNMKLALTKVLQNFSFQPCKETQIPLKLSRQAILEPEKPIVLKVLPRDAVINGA

| SMILES | AC50 | outcome |
| --- | --- | --- |
| C=C(C)[C@H]1Cc2c(ccc3c2O[C@@H]2COc4cc(OC)c(OC)cc4[C@@H]2C3=O)O1 | 2.88 µM (active) |  |
| C[Si](Cn1cncn1)(c1ccc(F)cc1)c1ccc(F)cc1 | 1.07 µM (active) |  |
| CCCSP(=O)(OCC)Oc1ccc(Br)cc1Cl (stereo not given) | 7.4 µM (active) |  |
| CCOP(=O)(SC(C)CC)N1CCSC1=O (stereo not given) | 8.56 µM (active) |  |
| CCOC(=O)CC(SP(=O)(OC)OC)C(=O)OCC (stereo not given) |  | inactive |
| CCc1cccc(C)c1N(C(=O)CCl)C(C)COC (stereo not given) | 6.68 µM (active) |  |
| CC(C1CC1)C(O)(Cn1cncn1)c1ccc(Cl)cc1 (stereo not given) | 0.771 µM (active) |  |
| FC(F)C(F)(F)OCC(Cn1cncn1)c1ccc(Cl)cc1Cl (stereo not given) | 5.51 µM (active) |  |
| CC[C@H](C)[C@H]1O[C@]2(C=C[C@@H]1C)C[C@@H]1C[C@@H](C/C=C(\C)[C@@H](O[C@H]3C[C@H](OC)[C@@H](O[C@H]4C[C@H](OC)[C@@H](NC)[C@H](C)O4)[C@H](C)O3)[C@@H](C)/C=C/C=C3\CO[C@@H]4[C@H](O)C(C)=C[C@@H](C(=O)O1)[C@]34O)O2 | 8.11 µM (active) |  |
| COc1cccc(C(=O)NN(C(=O)c2cc(C)cc(C)c2)C(C)(C)C)c1C | 0.651 µM (active) |  |
| C#CCC1=C(C)C(OC(=O)C2C(C=C(C)C)C2(C)C)CC1=O (stereo not given) | 3.03 µM (active) |  |
| CC1(C(=O)Nc2ccc(O)c(Cl)c2Cl)CCCCC1 | 3.42 µM (active) |  |
| COc1ccc(C(=CC(=O)N2CCOCC2)c2ccc(Cl)cc2)cc1OC | 6.54 µM (active) |  |
| CSC1=N[C@@](C)(c2ccccc2)C(=O)N1Nc1ccccc1 | 7.11 µM (active) |  |
| CCOP(=S)(OCC)Oc1ccc([N+](=O)[O-])cc1 | 2.86 µM (active) |  |
| CCCOCC(=Nc1ccc(Cl)cc1C(F)(F)F)n1ccnc1 | 1.7 µM (active) |  |
| COP(=O)(OC)SCn1c(=O)oc2cc(Cl)cnc21 | 6.18 µM (active) |  |
| CCOP(=S)(OCC)Oc1ccc2c(C)c(Cl)c(=O)oc2c1 | 0.83 µM (active) |  |
| CN(C)NC(=O)CCC(=O)O |  | inactive |
| CNc1cnn(-c2cccc(C(F)(F)F)c2)c(=O)c1Cl |  | inactive |
